# PubChem BioAssay (NCATS)
# Several values for one entry are separate records, joined by “and”; a condition that tells them apart may be missing. Identical values can stand only once. Results filed as inconclusive are left out. A call without a number means that no potency is given here. The source holds several records for some structures; these can differ, active in one and inactive in another. Activity calls are given as the source filed them. Calls come from the whole dose curve; as a rule, active = well fitted inhibition curve with a large enough effect; inconclusive = small, poorly fitted or top-dose-only effect; inactive = no such curve, though single readings can be large or run the other way.
# Assay: Primary qHTS for inhibitors of nuclear receptor binding SET domain protein 2 (NSD2) in an RCH-ACV wild type WT cells (2C) (AID 1645877); note: nearly all actives have a fitted effect of over 70% in size
# Conditions: RCH-ACV (leukaemia line) NSD2 WT (2C) viability, CellTiter-Glo, 72 h; series mostly up to 44.9 µM
# Source text: Assay Provider: Jonathan D. Licht, MD
# University of Florida College of Medicine, Gainesville, FL
# Mutations in epigenetic regulators are common in relapsed pediatric acute lymphoblastic leukemia (ALL). Here, we uncovered the mechanism underlying the relapse of ALL driven by an activating mutation of the NSD2 histone methyltransferase (p.E1099K). […] Correction of this mutation restored glucocorticoid sensitivity. The transcriptional response to glucocorticoids was blocked in NSD2 mutant cells due to depressed glucocorticoid receptor (GR) levels and the failure of glucocorticoids to autoactivate GR expression. […] Pre-treatment of NSD2 p.E1099K cell lines and PDX samples with PRC2 inhibitors reversed glucocorticoid resistance in vitro and in vivo.
# High-throughput drug screening of isogenic RCH-ACV cell lines was performed at the National Center for Advancing Translational Science (NCATS), National Institutes of Health as previously described (1). Briefly, isogenic RCH-ACV NSD2 p.E1099K mutant (9B) and WT cells (2C) were plated at 500 cells/well in a 1536-well plate with a 72-hour incubation with compounds prior to addition of CellTiter-Glo to assess cell viability. NCATS libraries screened include: NPC, MIPE 5.0, Kinase and NPACT. To determine compound activity in the qHTS assay, the concentration-response data for each sample was plotted and modeled by a four-parameter logistic fit yielding IC50 and efficacy (maximal response) values. The area under the curve (AUC) of the dose-response curve ensures both efficacy (magnitude of cell killing) and potency (concentration that elicits cell killing) are accounted for in the analysis of activity.
# 1. Tobie D Lee, Olivia W Lee, Kyle R Brimacombe, Lu Chen, Rajarshi Guha, Sabrina Lusvarghi, Bethilehem G Tebase, Carleen Klumpp-Thomas, Robert W Robey, Suresh V Ambudkar, Min Shen, Michael M Gottesman, Matthew D Hall. A High-Throughput Screen of a Library of Therapeutics Identifies Cytotoxic Substrates of P-glycoprotein. Mol Pharmacol. 2019, Nov;96(5):629-640.
row,Structure (SMILES),Potency
1,CCC(=O)O[C@]1(C(=O)SCF)[C@H](C)C[C@H]2[C@@H]3C[C@H](F)C4=CC(=O)C=C[C@]4(C)[C@@]3(F)[C@@H](O)C[C@@]21C,inactive
2,COc1cc(NS(=O)(=O)c2ccc(N)cc2)nc(OC)n1,inactive
3,CNC(=O)c1cc(Oc2ccc(NC(=O)Nc3ccc(Cl)c(C(F)(F)F)c3)cc2)ccn1,7.42 µM (active) and 5.15 µM (active)
4,CC(C)C1CCC(C(=O)N[C@H](Cc2ccccc2)C(=O)O)CC1 (stereo not given in full),inactive
5,CNNCc1ccc(C(=O)NC(C)C)cc1,inactive
6,Cc1ncc([N+](=O)[O-])n1CCO,inactive
7,COc1nc(N)nc2c1ncn2[C@@H]1O[C@H](CO)[C@@H](O)[C@@H]1O,6.68 µM (active)
8,CO[C@@H]1[C@@H](OC(N)=O)[C@@H](O)[C@H](Oc2ccc3c(O)c(NC(=O)c4ccc(O)c(CC=C(C)C)c4)c(=O)oc3c2C)OC1(C)C,inactive
9,CNC1CCCN(c2c(F)cc3c(=O)c(C(=O)O)cn(C4CC4)c3c2OC)C1 (stereo not given),inactive
10,C[C@]12C=CC(=O)C=C1CC[C@@H]1[C@@H]2C(=O)C[C@@]2(C)[C@H]1CC[C@]2(O)C(=O)CO,inactive
11,COc1cc([C@@H]2c3cc4c(cc3[C@H](O)[C@H]3COC(=O)[C@H]23)OCO4)cc(OC)c1OC,6 nM (active) and 29.5 nM (active)
12,C[C@@H]1C[C@H]2[C@@H]3CCC4=CC(=O)C=C[C@]4(C)[C@@]3(Cl)[C@@H](O)C[C@]2(C)[C@@]1(OC(=O)c1ccco1)C(=O)CCl,inactive and 1.2 nM (active)
13,C[C@@H]1CN(c2c(F)c(N)c3c(=O)c(C(=O)O)cn(C4CC4)c3c2F)C[C@H](C)N1,inactive
14,CN(CCOc1ccc(CC2SC(=O)NC2=O)cc1)c1ccccn1 (stereo not given),inactive
15,CCCN[C@H]1CCc2nc(N)sc2C1,inactive
16,NC(=O)c1cccnc1,inactive
17,CC[C@H](C)C(=O)O[C@H]1C[C@@H](C)C=C2C=C[C@H](C)[C@H](CC[C@@H]3C[C@@H](O)CC(=O)O3)[C@H]21,8.33 µM (active)
18,CCC(=O)O[C@]1(C(=O)CCl)[C@@H](C)C[C@H]2[C@@H]3CCC4=CC(=O)C=C[C@]4(C)[C@@]3(F)[C@@H](O)C[C@@]21C,inactive and 1 nM (active)
19,CCCCCCNC(=O)n1cc(F)c(=O)[nH]c1=O,7.5 µM (active) and 8.33 µM (active)
20,CC(N)C12CC3CC(CC(C3)C1)C2 (stereo not given),inactive

row,Structure (SMILES),Potency
1,CC(=O)CC(c1ccccc1)c1c(O)c2ccccc2oc1=O (stereo not given),inactive
2,NS(=O)(=O)c1cc2c(cc1Cl)NC(C(Cl)Cl)NS2(=O)=O (stereo not given),inactive
3,NC1(c2ccc(-c3nc4ccn5c(=O)[nH]nc5c4cc3-c3ccccc3)cc2)CCC1,21.1 nM (active) and 81.7 nM (active) and 332 nM (active)
4,N=C(N)c1ccc(OCCCCCOc2ccc(C(=N)N)cc2)cc1,4.22 µM (active) and 4.68 µM (active)
5,CC(C)C[C@H](NC(=O)[C@H](CCc1ccccc1)NC(=O)CN1CCOCC1)C(=O)N[C@@H](Cc1ccccc1)C(=O)N[C@@H](CC(C)C)C(=O)[C@@]1(C)CO1,6 nM (active) and 5.3 nM (active)
6,COc1cc2c(Nc3ccc(Br)cc3F)ncnc2cc1OCC1CCN(C)CC1,5.15 µM (active) and 16.6 µM (active)
7,C[C@@H](NCCCc1cccc(C(F)(F)F)c1)c1cccc2ccccc12,15 µM (active) and 14.8 µM (active)
8,CCN[C@H]1C[C@H](C)S(=O)(=O)c2sc(S(N)(=O)=O)cc21,inactive
9,CCCCS(=N)(=O)CCC(N)C(=O)O (stereo not given),inactive
10,CC(C)NCC(O)c1ccc(NS(C)(=O)=O)cc1 (stereo not given),inactive
11,CCN(C)C(=O)Oc1cccc([C@H](C)N(C)C)c1,inactive
12,O=c1oc2c(O)c(O)cc3c(=O)oc4c(O)c(O)cc1c4c23,inactive
13,Cc1nnc(NS(=O)(=O)c2ccc(N)cc2)s1,inactive
14,Cc1ccc(S(=O)(=O)N[C@@H](Cc2ccccc2)C(=O)CCl)cc1,11.8 µM (active)
15,Cn1c(=O)c2c(ncn2CC(O)CO)n(C)c1=O (stereo not given),inactive
16,C#CCN[C@@H]1CCc2ccccc21,inactive
17,CC1(C)[C@H](C(=O)O)N2C(=O)C[C@H]2S1(=O)=O,inactive
18,CN(C)CCc1c[nH]c2ccc(C[C@H]3COC(=O)N3)cc12,inactive
19,Cc1onc(-c2ccccc2Cl)c1C(=O)N[C@@H]1C(=O)N2[C@@H]1SC(C)(C)[C@@H]2C(=O)O,inactive
20,CCCCc1oc2ccc(NS(C)(=O)=O)cc2c1C(=O)c1ccc(OCCCN(CCCC)CCCC)cc1,2.99 µM (active) and 9.16 µM (active) and 6.61 µM (active)
